# Experimental data from PubChem BioAssay (EPA / NIEHS).
# Results filed as inconclusive are left out. Activity calls are given as the source filed them. How the source made its calls: active means hit-call score of the fitted dose curve at least 0.9, where 1 is the maximum; inconclusive means response in the unintended direction; inactive means score below 0.9.
# Tests used:
# [1] = system: Sodium/Iodide Symporter (NIS), SLC5A5 (gene 6528); assay: CPHEA_Stoker_NIS_Inhibition_RAIU: CPHEA's Radioactive Iodide Uptake (RAIU) Assay for Sodium/Iodide Symporter (NIS) Inhibition, Stoker and Laws Labs (AID 2283841)
# Summary of the method: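 Iodide uptake read as CPM of intracellular 125I (final 329 pM) after 2 h room-temperature exposure in HEPES-buffered HBSS, pH 7.4. Human NIS-expressing HEK293T cells; six concentrations 0.001–100 uM, 0.5% DMSO, normalised to DMSO wells.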
# [2] = CPHEA_Stoker_NIS_Cytotoxicity: Cytotoxicity Assessment for CPHEA's Radioactive Iodide Uptake (RAIU) Assay for Sodium/Iodide Symporter (NIS) Inhibition, Stoker and Laws Labs (AID 2283897);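 on AC50: active means loss of ATP signal versus DMSO meaning cytotoxicity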
# Summary of the method: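 CellTiter-Glo ATP luminescence gauged viability in HEK293T cells expressing human NIS after 2 h chemical exposure. Concentrations ran 0.001–100 uM in 0.5% DMSO; DMSO served as baseline for the loss-of-signal fit.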
# [3] = biological target: zebrafish Thyroid Hormone Receptor beta (TRb), thrb (gene 30607) (UniProt Q9PVE4); assay: ATG_zfTRb_XSP2: Attagene TRANS-FACTORIAL Multi-Species (XSP1) HepG2 Assay for zebrafish Thyroid Hormone Receptor beta (TRb) (AID 2283836)
# Summary of the method: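 Reporter transcripts were measured by RT-PCR with fluorescent primer extension and capillary electrophoresis, 24 h after chemical dosing of transiently transfected HepG2 cells. Activity was scored as upward signal versus DMSO baseline.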
# [4] = biological target: human Thyroid hormone Receptor beta (TRb), THRB (gene 7068) (UniProt P10828); assay: ATG_hTRb_XSP2: Attagene TRANS-FACTORIAL Multi-Species (XSP2) HepG2 Assay for human Thyroid hormone Receptor beta (TRb) (AID 2283840);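 further: actives raise reporter mRNA so potency reflects agonist-like gain of signal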
# Summary of the method: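 Transient transfection of human HepG2 with multi-species NR-Gal4/GAL4-UAS reporter constructs; 24 h compound treatment; RNA isolation, reverse transcription, PCR and HpaI digest; capillary electrophoresis of labeled fragments; activity fitted upward versus DMSO.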
# PGR (gene 5241) [5] = biological target: PGR (gene 5241) (UniProt P06401); assay: TOX21_PR_BLA_Followup_Antagonist_ratio: Tox21 HEK293 Progesterone Receptor (PR) Antagonism Beta-lactamase Follow-Up Assay, Ratio (AID 2283934)
# Summary of the method: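 Read-out: blue/green beta-lactamase FRET ratio (cleaved ch2 over uncleaved ch1), fitted relative to DMSO baseline. Cells: PR-UAS-bla HEK293T, GAL4-UAS reporter, stimulated with 1 nM R5020 final; 16 hr compound exposure, 37C.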
# [6] = TOX21_PR_BLA_Followup_Agonist_viability: Viability Assessment in the Tox21 HEK293 Progesterone Receptor (PR) Agonism Beta-lactamase Follow-Up Assay (AID 2283935);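 further: signal loss means lower viability so actives are cytotoxic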
# Summary of the method: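 Luminescent ATP quantitation (CellTiter-Glo, 30 min, room temperature) in the same wells as the beta-lactamase read, on PR-UAS-bla HEK293T cells exposed to compound for 16 hr at 37C in 2% charcoal-stripped serum.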
# PGR (gene 5241) [7] = biological target: PGR (gene 5241) (UniProt P06401); assay: TOX21_PR_LUC_Followup_Antagonist: Tox21 HEK293 Progesterone Receptor (PR) Antagonism Luciferase Follow-Up Assay (AID 2283938);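 further: curve fitted upward as signal gain over DMSO baseline despite antagonist label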
# Summary of the method: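 Cells are grown 5 days in charcoal-stripped-FBS assay medium, plated, left 5 h, then dosed with compound and incubated 16 h. ONE-Glo reagent is added and luminescence read after 30 min.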
# [8] = TOX21_PR_LUC_Followup_Antagonist_viability: Viability Assessment in the Tox21 HEK293 Progesterone Receptor (PR) Antagonism Luciferase Follow-Up Assay (AID 2283940)
# Source text: TOX21_PR_LUC_Followup is a secondary assay for specificity for the TOX21_PR_BLA_Agonist assay. To differentiate true PR agonists from cytotoxic substances, this follow up assay is multiplexed with a cell viability assay.TOX21_PR_LUC_Followup_Antagonist_viability is an assay readout measuring cellular ATP content and detected with CellTiter-Glo Luciferase-coupled ATP quantitation.TOX21_PR_LUC_Followup_Antagonist_viability used a type of viability reporter where loss-of-signal activity can be used to understand changes in the cell viability. Furthermore, this assay endpoint can be referred to as a secondary readout, because this assay has produced multiple assay endpoints where this one serves a viability function. To generalize the intended target to other relatable targets, this assay endpoint is annotated to the cell cycle intended target family, where the subfamily is cytotoxicity.
# Quality Control Precautions: Maintain cells below 85-90% confluence in culture medium. […] Then 4 uL of ONE-Glo reagent (Promega, Madison, WI) was added to each plate using a BioRAPTR Flying Reagent Dispenser (FRD) workstation (Beckman Coulter, Indianapolis, IN, USA) and luminescence was quantified on a ViewLux (PerkinElmer, Shelton, CT) plate reader after 30 min incubation at room temperature.
# [9] = TOX21_PR_BLA_Followup_Antagonist_viability: Viability Assessment in the Tox21 HEK293 Progesterone Receptor (PR) Antagonism Beta-lactamase Follow-Up Assay (AID 2283936);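 further: cells exposed to compound with R5020 agonist for 16 h; hits lower the luminescence signal meaning cytotoxicity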
# Method: TOX21_PR_BLA_Followup is a secondary assay for specificity for the TOX21_PR_BLA_Agonist assay. To differentiate true PR agonists from cytotoxic substances, this follow up assay is multiplexed with a cell viability assay. The compounds were also tested for auto fluorescence that may interfere with the biological target readout resulting in potential false positives and/or negatives. To identify the compounds that stimulate PR signaling, a PR-UAS-bla GripTite cell line i.e. PR-UAS-bla HEK293T (Invitrogen, Carlsbad, CA, USA) containing a beta-lactamase reporter gene under the control of an UAS response element was used to screen Tox21 10K compound library. The cytotoxicity of the Tox21 compound library against the PR-bla cell line was tested in parallel by measuring the cell viability using CellTiter-Glo assay in the same wells. TOX21_PR_BLA_Followup_Antagonist_viability is a component of the TOX21_PR_BLA_Followup_Antagonist assay. This component measures cell viability using the CellTiter-Glo Luciferase-coupled ATP quantitation.TOX21_PR_BLA_Followup_Antagonist_viability used a type of viability reporter where loss-of-signal activity can be used to understand changes in the cell viability. Furthermore, this assay endpoint can be referred to as a secondary readout, because this assay has produced multiple assay endpoints where this one serves a viability function. […]
# PGR (gene 5241), sequence (P06401 whole entry, looked up, the tested form may be a part): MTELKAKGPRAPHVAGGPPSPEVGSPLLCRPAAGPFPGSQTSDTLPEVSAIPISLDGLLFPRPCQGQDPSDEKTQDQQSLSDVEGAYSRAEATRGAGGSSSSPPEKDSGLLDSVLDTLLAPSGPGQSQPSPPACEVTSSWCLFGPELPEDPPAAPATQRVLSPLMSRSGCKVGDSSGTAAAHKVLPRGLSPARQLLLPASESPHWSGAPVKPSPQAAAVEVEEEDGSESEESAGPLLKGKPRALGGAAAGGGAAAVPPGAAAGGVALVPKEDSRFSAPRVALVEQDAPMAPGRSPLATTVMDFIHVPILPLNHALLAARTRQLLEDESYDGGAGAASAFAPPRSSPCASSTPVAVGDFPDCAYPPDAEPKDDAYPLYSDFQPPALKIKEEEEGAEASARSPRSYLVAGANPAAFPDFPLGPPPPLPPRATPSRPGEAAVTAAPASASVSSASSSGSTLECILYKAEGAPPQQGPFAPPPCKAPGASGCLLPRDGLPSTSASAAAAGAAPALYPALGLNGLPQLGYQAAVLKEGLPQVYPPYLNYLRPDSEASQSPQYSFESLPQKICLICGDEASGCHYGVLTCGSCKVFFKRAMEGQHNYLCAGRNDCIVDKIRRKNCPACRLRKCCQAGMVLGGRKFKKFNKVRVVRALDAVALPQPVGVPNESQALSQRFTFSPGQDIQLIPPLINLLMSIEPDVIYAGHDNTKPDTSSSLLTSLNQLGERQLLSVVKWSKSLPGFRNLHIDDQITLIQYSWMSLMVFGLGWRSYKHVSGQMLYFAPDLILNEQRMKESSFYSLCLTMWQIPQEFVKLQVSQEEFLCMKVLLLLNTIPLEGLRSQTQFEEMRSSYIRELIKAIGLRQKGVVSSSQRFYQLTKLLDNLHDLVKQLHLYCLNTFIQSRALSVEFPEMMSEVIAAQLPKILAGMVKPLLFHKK
# human Thyroid hormone Receptor beta (TRb), THRB (gene 7068), sequence (P10828 whole entry, looked up, the tested form may be a part): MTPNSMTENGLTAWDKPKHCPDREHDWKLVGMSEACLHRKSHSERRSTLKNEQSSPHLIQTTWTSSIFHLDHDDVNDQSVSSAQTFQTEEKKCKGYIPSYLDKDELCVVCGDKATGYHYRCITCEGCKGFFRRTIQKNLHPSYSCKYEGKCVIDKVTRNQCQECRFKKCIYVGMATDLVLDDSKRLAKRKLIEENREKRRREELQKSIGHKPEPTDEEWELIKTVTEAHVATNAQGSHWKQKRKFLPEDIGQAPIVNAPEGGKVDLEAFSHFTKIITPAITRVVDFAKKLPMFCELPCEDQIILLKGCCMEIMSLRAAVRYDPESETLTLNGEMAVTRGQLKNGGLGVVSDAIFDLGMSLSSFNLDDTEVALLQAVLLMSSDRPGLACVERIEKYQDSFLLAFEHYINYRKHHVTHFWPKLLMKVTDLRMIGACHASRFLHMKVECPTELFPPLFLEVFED
# zebrafish Thyroid Hormone Receptor beta (TRb), thrb (gene 30607), sequence (Q9PVE4 whole entry, looked up): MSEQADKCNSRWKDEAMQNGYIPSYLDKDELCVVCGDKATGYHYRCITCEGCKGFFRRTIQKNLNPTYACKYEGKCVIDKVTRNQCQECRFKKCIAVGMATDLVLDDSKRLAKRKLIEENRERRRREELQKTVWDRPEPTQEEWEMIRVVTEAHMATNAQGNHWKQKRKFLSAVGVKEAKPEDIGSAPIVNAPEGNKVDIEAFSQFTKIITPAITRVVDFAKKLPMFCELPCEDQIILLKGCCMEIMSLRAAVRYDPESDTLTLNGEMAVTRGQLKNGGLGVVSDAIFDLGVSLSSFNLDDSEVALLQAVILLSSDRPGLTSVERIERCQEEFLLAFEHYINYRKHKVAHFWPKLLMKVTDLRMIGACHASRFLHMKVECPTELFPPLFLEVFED
smiles,measurement,setting,value
Cc1[nH]nc2c1N=C(c1ccccc1Cl)c1cc([N+](=O)[O-])ccc1N2,outcome,[1],inactive
same,outcome,[2],inactive
CC(C)c1c(C(=O)Nc2ccccc2)c(-c2ccccc2)c(-c2ccc(F)cc2)n1CC[C@@H](O)C[C@@H](O)CC(=O)O,outcome,[1],inactive
same,outcome,[2],inactive
OCC(F)(F)C(F)(F)C(F)(F)C(F)(F)C(F)(F)C(F)(F)C(F)(F)C(F)(F)C(F)(F)C(F)(F)C(F)(F)F,outcome,[1],inactive
O=C(CCCN1CCC(O)(c2ccc(Cl)cc2)CC1)c1ccc(F)cc1,outcome,[2],inactive
CCCCCCCCCCCC,outcome,[1],inactive
same,outcome,[2],inactive
NC(=NCCCCCCN=C(N)/N=C(\N)Nc1ccc(Cl)cc1)/N=C(\N)Nc1ccc(Cl)cc1,outcome,[1],inactive
same,AC50,[2],87 µM (active)
O=C(CC(=O)C(F)(F)C(F)(F)C(F)(F)F)c1cccs1,AC50,[1],13.5 µM (active)
CCCCCCc1ccc(N)cc1,outcome,[1],inactive
same,outcome,[2],inactive
O=C(O)C(=O)O,outcome,[1],inactive
same,outcome,[2],inactive
C[C@]12CC[C@@H]3c4ccc(O)cc4CC[C@H]3[C@@H]1C[C@@H](O)[C@@H]2O,outcome,[3],inactive
same,outcome,[4],inactive
same,AC50,PGR (gene 5241) [5],17.1 µM (active)
same,outcome,[6],inactive
same,AC50,PGR (gene 5241) [7],26 µM (active)
same,outcome,[8],inactive
NCCN,AC50,[1],4.18 µM (active)
same,outcome,[2],inactive
C[C@]12CC[C@@H]3c4ccc(O)cc4CC[C@H]3[C@@H]1CC[C@@H]2OC(=O)CCC1CCCC1,AC50,PGR (gene 5241) [5],1.01 µM (active)
same,outcome,[6],inactive
same,outcome,[9],inactive
same,outcome,PGR (gene 5241) [7],inactive
Cc1cc(C(C)(C)C)c(O)c(C(C)(C)C)c1,outcome,[1],inactive
same,outcome,[2],inactive
Cc1cc(Cc2cc(C)cc(C(C)(C)C)c2O)c(O)c(C(C)(C)C)c1,outcome,[1],inactive
same,outcome,[2],inactive
O=C(O)CCC(F)(F)C(F)(F)C(F)(F)C(F)(F)C(F)(F)F,outcome,[1],inactive
